Several values for one entry are separate records, joined by “and”; a condition that tells them apart may be missing. Equal values may be shown once. Results filed as inconclusive are left out. Entries that show only a call come without a potency. A structure can be active in one record and inactive in another. Activity calls are given as the source filed them. Unless noted, calls follow the shape of the dose curve; as a rule, active = well fitted curve in the direction sought with a large enough effect in the repeat runs; inconclusive = weak or mixed curves; inactive = no such curve, though single readings can be large; an effect the other way counts as inactive or inconclusive.
Experiments:
[1] = qHTS assay to identify aromatase inhibitors - cell viability counter screen (AID 743084);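 also: cells stimulated with testosterone during compound exposure; nearly all actives have a fitted effect of over 55% in size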; also: potency is read from the fitted curve at half-maximal effect
[2] = target: Aryl hydrocarbon receptor (Homo sapiens) (UniProt P35869); experiment: qHTS assay to identify small molecule that activate the aryl hydrocarbon receptor (AhR) signaling pathway (AID 743085); also: nearly all actives have a fitted effect of over 15% in size; also: potency is read from the fitted curve at half-maximal effect;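 as to activation: HG2L7.5c1 human HepG2 liver cells with stably integrated DRE-driven firefly reporter; series mostly up to about 70 µM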
Method in brief: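 Compounds were tested in HepG2 hepatocellular carcinoma cells harbouring a stably integrated luciferase gene under control of 20 DREs. Increased reporter signal after 24 h treatment at 37C was taken as AhR activation.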

[3] = qHTS assay to identify small molecule that activate the aryl hydrocarbon receptor (AhR) signaling pathway - cell viability counter screen (AID 743086);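 also: HepG2 liver cells carrying the AhR DRE luciferase reporter; series mostly up to about 70 µM; nearly all actives have a fitted effect of over 45% in size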
Method in brief: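 Cytotoxicity counter screen: CellTiter-Fluor signal (30 min, 37 C) in 4000 HepG2 cells/well carrying the DRE-luciferase reporter, following 24 h compound exposure at 37 C.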

[4] = target: Peroxisome proliferator-activated receptor gamma (Homo sapiens) (UniProt P37231); experiment: qHTS assay to identify small molecule agonists of the peroxisome proliferator-activated receptor gamma (PPARg) signaling pathway (AID 743094; active = well fitted activation curve with a large enough effect in the signal ratio in the repeat runs, not every such curve was filed as active; the % refers to the signal ratio)
Method in brief: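 GeneBLAzer PPARg UAS-bla HEK293H cells carrying a stably integrated beta-lactamase reporter were pre-incubated 5 h at 37C, then exposed to compounds in DMSO for 17 h at 37C; LiveBLAzer B/G FRET substrate was added for 1 h at room temperature and fluorescence read.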

[5] = target: Peroxisome proliferator-activated receptor gamma (Homo sapiens) (UniProt P37231); experiment: qHTS assay to identify small molecule antagonists of the peroxisome proliferator-activated receptor gamma (PPARg) signaling pathway (AID 743191; calls by dose curve; also: nearly all actives have a fitted effect of over 30% in size; also: potency is read from the fitted curve at half-maximal effect)
Method in brief: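 Beta-lactamase reporter under UAS control in HEK293H PPARg-bla cells; compound treatment 17 h at 37C. Read-out: fluorescence intensity after 1 h room-temperature incubation with LiveBLAzer B/G FRET substrate.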

[6] = qHTS assay to identify small molecule antagonists of the peroxisome proliferator-activated receptor gamma (PPARg) signaling pathway - cell viability counter screen (AID 743194); also: nearly all actives have a fitted effect of over 55% in size
Method in brief: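 Viability was measured as CellTiter-Glo luminescence in GeneBLAzer PPARg UAS-bla HEK293H cells. These cells had been exposed 17 h at 37 C to compounds together with rosiglitazone at 50 nM final, with the beta-lactamase readout taken in the same wells.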

[7] = qHTS assay for small molecule agonists of the antioxidant response element (ARE) signaling pathway - cell viability counter screen (AID 743203; calls by dose curve; also: nearly all actives have a fitted effect of over 55% in size)
Method in brief: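 CellSensor ARE-bla HepG2 cells, 2,000 per well, rested 5 hrs at 37C/5% CO2, then exposed to compound in DMSO for 16 hrs; viability read as CellTiter-Glo luminescence after 30 min at room temperature, in the reporter wells.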

[8] = qHTS assay for small molecule activators of the heat shock response signaling pathway - cell viability counter screen (AID 743209); also: nearly all actives have a fitted effect of over 50% in size
Method in brief: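 CellSensor HSE-bla HeLa cells, plated overnight at 37 C/5% CO2, were exposed to compounds in DMSO for 5 h at 37 C. Viability was then read in the same wells by CellTiter-Glo luminescence after 30 min at room temperature.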

[9] = qHTS assay for small molecule activators of the heat shock response signaling pathway (AID 743210; active = well fitted activation curve with a large enough effect in the signal ratio in the repeat runs, with a control signal flat, not every such curve was filed as active; the % refers to the signal ratio;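 also: HeLa cells with beta-lactamase reporter driven by heat shock elements; series mostly up to about 63 µM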)
Method in brief: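 HeLa HSE-bla cells, overnight plating; cpd in DMSO 5 h, 37 C; LiveBLAzer B/G FRET substrate 2.5 h RT; fluorescence intensity read.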

[10] = qHTS assay to identify small molecule agonists of the peroxisome proliferator-activated receptor delta (PPARd) signaling pathway - cell viability counter screen (AID 743211); also: nearly all actives have a fitted effect of over 55% in size
Method in brief: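 Counter screen for cytotoxicity run in parallel with the PPARd reporter screen. Beta-lactamase reporter HEK293H cells exposed to compounds 17 h; ATP-based CellTiter-Glo luminescence quantified viability.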

[11] = target: Peroxisome proliferator-activated receptor delta (Homo sapiens) (UniProt Q03181); experiment: qHTS assay to identify small molecule agonists of the peroxisome proliferator-activated receptor delta (PPARd) signaling pathway (AID 743212; calls by dose curve)
Method in brief: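 HEK293H PPARd-bla cells; 5 h preincubation 37 C/5% CO2; compound (DMSO) 37 C; LiveBLAzer B/G FRET substrate 2 h RT; fluorescence intensity.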

[12] = target: Peroxisome proliferator-activated receptor delta (Homo sapiens) (UniProt Q03181); experiment: qHTS assay to identify small molecule antagonists of the peroxisome proliferator-activated receptor delta (PPARd) signaling pathway (AID 743215; active = well fitted inhibition curve with a large enough effect in the signal ratio in the repeat runs, not every such curve was filed as active; the % refers to the signal ratio;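 also: cells stimulated with agonist L165041 at 300 nM final during compound exposure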; also: potency is read from the fitted curve at half-maximal effect)
Method in brief: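 PPARd UAS-bla HEK293H cells were pre-incubated 5 h at 37 C, then given test compounds in DMSO plus agonist L165041 (300 nM final). After 17 h at 37 C, beta-lactamase FRET substrate was added; fluorescence read after 2 h at room temperature.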

[13] = qHTS assay to identify small molecule agonists of the farnesoid-X-receptor (FXR) signaling pathway - cell viability counter screen (AID 743218); also: nearly all actives have a fitted effect of over 45% in size
Method in brief: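 FXR-UAS-bla HEK 293T cells, plated 5 h at 37 C, were exposed to compounds for 16 h at 37 C. CellTiter-Glo was then added to the same wells as the bla readout; luminescence read after 30 min at room temperature.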

[14] = qHTS assay to identify small molecule antagonists of the farnesoid-X-receptor (FXR) signaling pathway - cell viability counter screen (AID 743221; active = well fitted cell-killing curve with a large enough effect in the repeat runs, not every such curve was filed as active; also: nearly all actives have a fitted effect of over 50% in size)
Method in brief: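 Multiplexed counter screen: viability of FXR-bla HEK 293T cells under agonist stimulation by chenodeoxycholic acid (50 uM, final) and test compound for 16 h at 37 C, measured by CellTiter-Glo luminescence in the reporter wells.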

[15] = target: Vitamin D3 receptor (Homo sapiens) (UniProt P11473); experiment: qHTS assay to identify small molecule agonists of the vitamin D receptor (VDR) signaling pathway (AID 743222; calls by dose curve)
Method in brief: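 VDR-bla cells were plated 4 h at 37C/5% CO2, then exposed to compounds in DMSO for 16 h. After LiveBLAzer B/G FRET substrate addition and 2 h at room temperature, beta-lactamase reporter fluorescence was read.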

[16] = target: Vitamin D3 receptor (Homo sapiens) (UniProt P11473); experiment: qHTS assay to identify small molecule antagonists of the vitamin D receptor (VDR) signaling pathway (AID 743223; active = well fitted inhibition curve with a large enough effect in the signal ratio in the repeat runs, not every such curve was filed as active; the % refers to the signal ratio)
Method in brief: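 Cells carrying a VDR-driven beta-lactamase reporter (VDR-bla) were co-treated with compound and 3 nM final 1alpha,25-dihydroxyvitamin D3 for 16 h at 37C; reporter activity was measured as FRET substrate fluorescence after 2 h at room temperature.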

[17] = qHTS assay to identify small molecule antagonists of the peroxisome proliferator-activated receptor delta (PPARd) signaling pathway - cell viability counter screen (AID 743213); also: nearly all actives have a fitted effect of over 50% in size
Method in brief: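 Luminescence from CellTiter-Glo, added after the bla read and incubated 30 min at room temperature, gives viability of HEK293H PPARd-bla cells exposed to compounds for 17 h at 37 C with 300 nM L165041.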

[18] = target: Bile acid receptor (Homo sapiens) (UniProt Q96RI1); experiment: qHTS assay to identify small molecule antagonists of the farnesoid-X-receptor (FXR) signaling pathway (AID 743217; active = well fitted inhibition curve with a large enough effect in the signal ratio in the repeat runs, not every such curve was filed as active; the % refers to the signal ratio)
Method in brief: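 FXR-UAS-bla HEK 293T cells pre-incubated 5 h at 37 °C, then exposed to compounds with chenodeoxycholic acid (50 uM final) for 16 h at 37 °C. Beta-lactamase reporter read by LiveBLAzer B/G FRET substrate fluorescence after 2 h at room temperature.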

[19] = target: Bile acid receptor (Homo sapiens) (UniProt Q96RI1); experiment: qHTS assay to identify small molecule agonists of the farnesoid-X-receptor (FXR) signaling pathway (AID 743220; active = well fitted activation curve with a large enough effect in the signal ratio in the repeat runs, not every such curve was filed as active; the % refers to the signal ratio)
Method in brief: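 Beta-lactamase reporter under UAS control in GeneBLAzer FXR HEK 293T cells (5000/well) measured with LiveBLAzer FRET substrate after 2 h at room temperature. Compound exposure lasted 16 h at 37C.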

[20] = qHTS assay for small molecule agonists of the antioxidant response element (ARE) signaling pathway (AID 743202; active = well fitted activation curve with a large enough effect in the signal ratio in the repeat runs, not every such curve was filed as active; the % refers to the signal ratio; also: potency is read from the fitted curve at half-maximal effect)
Method in brief: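 Quantitative high-throughput format in HepG2 cells bearing an integrated ARE-beta-lactamase reporter. Compound exposure lasted 16 h at 37 C, and fluorescence was read 2 h after adding LiveBLAzer B/G substrate at room temperature.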

Chain of Bile acid receptor (Homo sapiens) (Q96RI1 whole entry, looked up): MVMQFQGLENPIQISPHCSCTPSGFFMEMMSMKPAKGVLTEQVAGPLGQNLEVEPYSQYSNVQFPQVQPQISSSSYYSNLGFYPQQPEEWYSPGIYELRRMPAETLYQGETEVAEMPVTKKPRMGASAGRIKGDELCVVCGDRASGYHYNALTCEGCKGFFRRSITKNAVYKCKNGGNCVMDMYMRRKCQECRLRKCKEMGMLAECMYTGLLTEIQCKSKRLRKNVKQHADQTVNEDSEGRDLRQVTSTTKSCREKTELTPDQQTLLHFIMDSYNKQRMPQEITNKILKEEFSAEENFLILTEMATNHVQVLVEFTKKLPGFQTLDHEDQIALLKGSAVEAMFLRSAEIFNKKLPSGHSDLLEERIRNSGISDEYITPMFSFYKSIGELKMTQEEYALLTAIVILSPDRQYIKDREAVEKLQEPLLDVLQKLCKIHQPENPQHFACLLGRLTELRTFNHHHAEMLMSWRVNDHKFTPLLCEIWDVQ
Chain of Aryl hydrocarbon receptor (Homo sapiens) (P35869 whole entry, looked up): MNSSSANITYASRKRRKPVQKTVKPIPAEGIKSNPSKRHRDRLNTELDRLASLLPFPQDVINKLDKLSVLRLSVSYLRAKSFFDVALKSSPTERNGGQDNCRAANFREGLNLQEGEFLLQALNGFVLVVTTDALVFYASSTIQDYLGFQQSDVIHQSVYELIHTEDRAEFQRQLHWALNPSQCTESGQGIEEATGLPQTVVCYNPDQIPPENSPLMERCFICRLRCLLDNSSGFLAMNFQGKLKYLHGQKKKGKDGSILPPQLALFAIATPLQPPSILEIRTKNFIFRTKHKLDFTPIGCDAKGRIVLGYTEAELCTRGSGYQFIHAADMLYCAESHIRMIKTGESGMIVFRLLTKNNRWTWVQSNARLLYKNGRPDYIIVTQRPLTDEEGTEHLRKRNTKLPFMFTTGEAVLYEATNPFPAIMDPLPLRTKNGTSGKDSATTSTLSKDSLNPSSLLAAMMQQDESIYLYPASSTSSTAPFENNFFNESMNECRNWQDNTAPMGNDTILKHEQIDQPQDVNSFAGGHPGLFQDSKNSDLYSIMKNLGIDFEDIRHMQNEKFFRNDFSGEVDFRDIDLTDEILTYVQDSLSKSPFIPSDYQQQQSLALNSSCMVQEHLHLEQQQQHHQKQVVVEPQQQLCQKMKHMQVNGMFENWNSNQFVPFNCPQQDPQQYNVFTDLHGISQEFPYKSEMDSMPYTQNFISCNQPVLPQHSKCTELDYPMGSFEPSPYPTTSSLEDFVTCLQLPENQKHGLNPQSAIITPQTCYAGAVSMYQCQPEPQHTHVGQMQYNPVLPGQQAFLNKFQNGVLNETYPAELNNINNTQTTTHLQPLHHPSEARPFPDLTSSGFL
Chain of Peroxisome proliferator-activated receptor delta (Homo sapiens) (Q03181 whole entry, looked up): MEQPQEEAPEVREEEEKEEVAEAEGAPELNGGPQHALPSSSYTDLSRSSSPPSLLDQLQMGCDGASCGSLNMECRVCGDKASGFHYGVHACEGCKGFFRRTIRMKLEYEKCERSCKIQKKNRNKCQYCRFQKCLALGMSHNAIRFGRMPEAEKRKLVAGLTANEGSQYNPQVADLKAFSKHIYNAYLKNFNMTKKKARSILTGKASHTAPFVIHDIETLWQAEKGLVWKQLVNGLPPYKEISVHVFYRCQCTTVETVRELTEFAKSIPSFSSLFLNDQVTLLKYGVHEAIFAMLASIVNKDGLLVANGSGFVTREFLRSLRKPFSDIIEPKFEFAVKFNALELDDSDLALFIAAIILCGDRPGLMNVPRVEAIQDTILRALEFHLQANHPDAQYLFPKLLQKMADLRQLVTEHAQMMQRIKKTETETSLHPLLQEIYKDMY
Chain of Peroxisome proliferator-activated receptor gamma (Homo sapiens) (P37231 whole entry, looked up): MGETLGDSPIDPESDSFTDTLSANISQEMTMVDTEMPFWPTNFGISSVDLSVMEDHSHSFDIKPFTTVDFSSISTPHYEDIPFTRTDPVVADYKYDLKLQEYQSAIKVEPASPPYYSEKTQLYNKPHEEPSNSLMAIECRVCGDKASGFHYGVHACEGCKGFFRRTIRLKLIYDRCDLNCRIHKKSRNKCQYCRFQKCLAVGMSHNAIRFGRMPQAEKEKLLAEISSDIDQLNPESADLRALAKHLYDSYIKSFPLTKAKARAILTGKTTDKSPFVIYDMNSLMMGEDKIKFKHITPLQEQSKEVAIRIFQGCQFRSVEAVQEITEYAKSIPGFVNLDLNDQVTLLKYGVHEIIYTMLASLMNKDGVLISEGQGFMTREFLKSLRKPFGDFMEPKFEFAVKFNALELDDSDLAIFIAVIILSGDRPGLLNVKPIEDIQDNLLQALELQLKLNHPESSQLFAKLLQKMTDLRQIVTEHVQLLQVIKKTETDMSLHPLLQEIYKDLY
Chain of Vitamin D3 receptor (Homo sapiens) (P11473 whole entry, looked up): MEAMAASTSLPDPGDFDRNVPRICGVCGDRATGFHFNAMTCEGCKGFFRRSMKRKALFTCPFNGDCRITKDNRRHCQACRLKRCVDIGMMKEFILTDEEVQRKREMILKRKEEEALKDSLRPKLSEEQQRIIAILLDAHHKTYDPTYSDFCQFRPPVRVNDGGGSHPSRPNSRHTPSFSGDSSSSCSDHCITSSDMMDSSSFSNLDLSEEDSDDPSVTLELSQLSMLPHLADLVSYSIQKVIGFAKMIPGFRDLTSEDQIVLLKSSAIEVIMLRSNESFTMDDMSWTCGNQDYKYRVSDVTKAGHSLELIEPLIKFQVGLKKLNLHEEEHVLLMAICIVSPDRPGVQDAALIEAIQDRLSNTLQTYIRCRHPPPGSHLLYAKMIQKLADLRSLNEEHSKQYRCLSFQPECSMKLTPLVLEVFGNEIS

Structure (SMILES)	Potency [1]	Potency [2]	Potency [3]	Potency [4]	Potency [5]	Potency [6]	Potency [7]	Potency [8]	Potency [9]	Potency [10]	Potency [11]	Potency [12]	Potency [13]	Potency [14]	Potency [15]	Potency [16]	Potency [17]	Potency [18]	Potency [19]	Potency [20]
CCC(N)(CO)CO	inactive	inactive	inactive	inactive	inactive	inactive	inactive	inactive	inactive	inactive	inactive	inactive	inactive	inactive	inactive	inactive	–	–	–	–
CC(=O)OCC(C)OC(C)=O (stereo not drawn)	inactive	inactive	inactive	inactive	inactive	inactive	inactive	inactive	–	inactive	inactive	inactive	–	inactive	inactive	inactive	inactive	inactive	inactive	–
NC(=O)NS(=O)(=O)c1ccc(N)cc1	inactive	inactive	inactive	inactive	inactive	inactive	inactive	inactive	inactive	inactive	–	–	inactive	inactive	–	–	inactive	–	–	inactive
COc1cc(/C=C/C(=O)O[C@H]2CC[C@]34C[C@]35CC[C@]3(C)[C@@H]([C@H](C)CCC=C(C)C)CC[C@@]3(C)[C@@H]5CC[C@H]4C2(C)C)ccc1O	inactive	inactive	inactive	inactive	inactive	inactive	inactive	inactive	–	–	inactive	inactive	inactive	inactive	–	inactive	inactive	inactive	inactive	–
CCCC1O[C@@H]2C[C@H]3[C@@H]4CCC5=CC(=O)C=C[C@]5(C)[C@H]4[C@@H](O)C[C@]3(C)[C@]2(C(=O)CO)O1 (stereo partly drawn)	inactive and 61.2 µM (active)	inactive	inactive	inactive	inactive	inactive	inactive	inactive	inactive	inactive	inactive	inactive	inactive	inactive	inactive	inactive	inactive	inactive	inactive	30.7 µM (active) and 54.5 µM (active)
O=c1[nH]cnc2nc[nH]c12	inactive	inactive	inactive	inactive	–	inactive	inactive	inactive	inactive	inactive	–	–	inactive	inactive	–	–	–	inactive	inactive	inactive
O=C(OCC1CO1)C1CCCCC1C(=O)OCC1CO1 (stereo not drawn)	48.6 µM (active)	inactive	inactive	inactive	–	inactive	inactive	inactive	inactive	inactive	–	–	inactive	inactive	inactive	–	inactive	–	–	48.6 µM (active)
O=[N+]([O-])c1ccccc1Nc1ccccc1	inactive	inactive	inactive	inactive	inactive	inactive	inactive	–	inactive	–	–	–	inactive	inactive	inactive	inactive	inactive	–	–	inactive
CCCCCOC(=O)CCCC	inactive	inactive	inactive	inactive	inactive	inactive	inactive	inactive	–	inactive	–	–	inactive	inactive	inactive	inactive	inactive	inactive	inactive	inactive
NNC(=O)c1cccc(C(=O)NN)c1	inactive	27.3 µM (active)	inactive	inactive	inactive	inactive	inactive	inactive	inactive	inactive	inactive	inactive	inactive	inactive	inactive	–	inactive	inactive	inactive	inactive
CCCC(C)c1ccccc1O (stereo not drawn)	inactive	inactive	inactive	inactive	inactive	inactive	inactive	inactive	inactive	inactive	inactive	inactive	inactive	inactive	inactive	inactive	inactive	inactive	inactive	inactive
Oc1ccc2cc(SSc3ccc4cc(O)ccc4c3)ccc2c1	54.5 µM (active)	inactive	inactive	inactive	13.8 µM (active)	–	inactive	–	–	–	inactive	17.4 µM (active)	–	inactive	–	–	–	inactive	inactive	–
CCN(C(=O)N(CC)c1ccccc1)c1ccccc1	inactive	inactive	inactive	inactive	inactive	inactive	inactive	inactive	inactive	inactive	–	–	inactive	inactive	–	–	inactive	–	–	–
O=C(NO)C1(NS(=O)(=O)c2ccc(Oc3ccc(F)cc3)cc2)CCOCC1	inactive	inactive	inactive	inactive	inactive	inactive	inactive	inactive	inactive	inactive	inactive	inactive	inactive	inactive	–	inactive	inactive	–	–	–
CCCCCCC[N+](CC)(CC)CCCCc1ccc(Cl)cc1	inactive	inactive	inactive	inactive	inactive	inactive	inactive	inactive	–	–	–	–	inactive	inactive	–	inactive	inactive	–	–	–

Source: PubChem BioAssay (Tox21)
